Data on 46 compounds can be found in PubChem BioAssay AID651658 (Broad Institute, 2012).

In all, about 340,000 compounds went through this assay and about 5,100 (1.5%) were called active.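 The calls were made as follows: active = mean Tm shift, scaled 0 neutral to 100 positive control, at about 1.3% or above, every replicate too (limit read from the data); inconclusive = no clear call, values can overlap the other calls; inactive = the rest.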 Only a selection was taken, and actives are over-represented in it overall.

In the test the target is Fibroblast growth factor 22 (Homo sapiens) (UniProt Q9HCT0). As to the kind of experiment: binders of human FGF22 protein, primary screen, FGF22 synaptogenesis inhibitor project, biophysical, thermal shift, single point (AID 651658). The note with it: recombinant FGF22 thermal shift, SYPRO orange fluorescence; at 9.99 µM; hits give high values; percent of sucrose octasulfate shift, DMSO zero.
Chain of Fibroblast growth factor 22 (Homo sapiens) (Q9HCT0 whole entry, looked up): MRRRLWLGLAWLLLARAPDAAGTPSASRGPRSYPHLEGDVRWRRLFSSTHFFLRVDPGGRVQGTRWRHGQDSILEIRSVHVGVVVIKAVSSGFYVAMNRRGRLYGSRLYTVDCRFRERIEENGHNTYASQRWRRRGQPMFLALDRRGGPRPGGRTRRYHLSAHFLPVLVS
As to `Cc1ccc(-c2ccc(/C=N/NC(=O)CN3CCOCC3)o2)cc1[N+](=O)[O-]`, the activity (Tm shift, normalised) was -0.102% (inactive).

As for `C[C@@H]1CN([C@H](C)CO)C(=O)c2cc(N(C)C)ccc2O[C@@H](C)CCCCO[C@@H]1CN(C)C(=O)CCCN(C)C`, the activity (Tm shift, normalised) is -0.859% (inactive).

Consider `CCOc1ccc(CN2CCN(CCCc3ccccc3)C(CCO)C2)cc1` (stereo unspecified), for which the activity (Tm shift, normalised) is -0.164% (inactive).

Turning to `CCOC(=O)CNC(=O)/C(=C\c1ccc(F)cc1)NC(=O)c1ccccc1`, the activity (Tm shift, normalised) is 0.033% (inactive).

As for `C[C@H]1CN([C@@H](C)CO)S(=O)(=O)c2ccc(-c3ccccc3F)cc2O[C@H]1CN(C)C(=O)C1CC1`, the activity (Tm shift, normalised) is 0.047% (inactive).

Consider `C[C@H]1CCCCO[C@H](CN(C)S(C)(=O)=O)[C@@H](C)CN([C@@H](C)CO)C(=O)c2cc(NC(=O)C3CCCCC3)ccc2O1`, for which the activity (Tm shift, normalised) is -0.096% (inactive).

For `Cn1c(CCN2CCN(c3ccccn3)CC2)nc2cc(NS(=O)(=O)c3ccc(F)cc3)ccc21`, the activity (Tm shift, normalised) was -0.195% (inactive).

In the case of `O=C(NCCc1c[nH]c2ccccc12)C(=O)NCC1CCCO1` (stereo unspecified), the activity (Tm shift, normalised) is 1.53% (active).

Take `COC(=O)C1=C(C)N(C)C(=S)NC1c1ccccc1` (stereo unspecified): the activity (Tm shift, normalised) was 0.104% (inactive).

Turning to `O=C(Nc1ccccc1C(=O)Nc1ccncc1)c1ccc([N+](=O)[O-])cc1`, the activity (Tm shift, normalised) is -0.016% (inactive).

Take `OC[C@H]1[C@H](c2ccc(-c3ccccc3F)cc2)[C@H]2CN(Cc3cncnc3)CCCCN21`: the activity (Tm shift, normalised) was 0.4% (inactive).

Turning to `CO[C@H]1CN(C)C(=O)c2cc(NC(=O)c3nc4ccccc4s3)ccc2OC[C@H](C)N(Cc2cccnc2)C[C@@H]1C`, the activity (Tm shift, normalised) is -0.365% (inactive).

On to `CC1CN(C(=S)Nc2ccc(Br)cc2Cl)CC(C)O1` (stereo unspecified), for which the activity (Tm shift, normalised) was 0.064% (inactive).

On to `O=C(CN1C(=O)NC2(CCCC2)C1=O)Nc1cc(C(F)(F)F)ccc1N1CCOCC1`, for which the activity (Tm shift, normalised) was 0.22% (inactive).

Regarding `O=C(COC(=O)c1ncc(Cl)c(Cl)c1Cl)NC1CCS(=O)(=O)C1` (stereo unspecified), the activity (Tm shift, normalised) is 0.023% (inactive).

`COc1ccc(CN2CCNC(=O)C2CC(=O)N(C)Cc2ccccn2)cc1OC` (stereo unspecified): the activity (Tm shift, normalised) is 0.398% (inactive).

Turning to `CC(C)NC(=O)Nc1ccc2c(c1)C(=O)N(C)[C@H]1CC[C@H](CC(=O)NCc3ccc(F)cc3)O[C@H]1CO2`, the activity (Tm shift, normalised) is 0.053% (inactive).

`C[C@@H]1CN([C@@H](C)CO)S(=O)(=O)c2ccc(C3=CCCC3)cc2O[C@H]1CN(C)C(=O)CC1CC1`: the activity (Tm shift, normalised) was -0.028% (inactive).

As to `O=C1c2cccc3c([N+](=O)[O-])ccc(c23)C(=O)N1CC1CCCO1` (stereo unspecified), the activity (Tm shift, normalised) was 0.06% (inactive).

For `CC(NCC(=O)Nc1cc(Cl)cc(Cl)c1)c1ccccc1` (stereo unspecified), the activity (Tm shift, normalised) was -0.134% (inactive).

Take `COc1ccc(S(=O)(=O)N(C)C[C@@H]2Oc3ccc(NC(=O)CCN4CCOCC4)cc3CC(=O)N([C@@H](C)CO)C[C@@H]2C)cc1`: the activity (Tm shift, normalised) was -0.109% (inactive).

Take `COc1ccc(NC(=O)CCNC(=O)Cn2cnc3sc4c(c3c2=O)CCCC4)cc1OC`: the activity (Tm shift, normalised) was 0.026% (inactive).

As to `CCN1CCN(C(=O)CCN2C(=O)c3ccccc3C2=O)CC1`, the activity (Tm shift, normalised) is 44.1% (active).

Regarding `COc1ccc2c3c([nH]c2c1)[C@H](CO)N(C(=O)c1ccccc1)CC31CN(C(=O)Nc2cccc(F)c2)C1`, the activity (Tm shift, normalised) was 0.15% (inactive).

In the case of `CCN(CC)CCNC(=O)c1ccc(NS(=O)(=O)c2ccc3c(c2)OCCO3)cc1`, the activity (Tm shift, normalised) was 42.9% (active).

Turning to `O=C(c1cccnc1)N1CC2(C1)[C@@H](c1ccccc1)[C@H](CO)N2C(=O)C1CCC1`, the activity (Tm shift, normalised) is -0.239% (inactive).

For the compound `CO[C@@H]1CN(C)C(=O)c2ccc(NS(C)(=O)=O)cc2OC[C@@H](C)N(C(=O)C2CCOCC2)C[C@@H]1C`, the activity (Tm shift, normalised) was -0.055% (inactive).

On to `Cc1cc(=O)[nH]c(SCC(=O)Nc2ccc(Br)cc2)n1`, for which the activity (Tm shift, normalised) is -0.265% (inactive).

With `COCC(=O)N1CCCCN2[C@H](CO)[C@H](c3ccc(C#Cc4ccc(OC)cc4)cc3)[C@H]2C1`, the activity (Tm shift, normalised) was 0.2% (inactive).

As to `NC(=O)N1CCc2ccccc21`, the activity (Tm shift, normalised) is 43.1% (active).

`O=C(CN1C(=O)S/C(=C\c2ccccc2F)C1=O)NCCCn1ccnc1`: the activity (Tm shift, normalised) was -0.15% (inactive).

With `C/C(CC(=O)Nc1cccc(F)c1)=N\NC(=O)C(=O)NC1CCCCC1`, the activity (Tm shift, normalised) is 43.7% (active).

As to `Cc1ccc(S(=O)(=O)N[C@H]2CC[C@H](CC(=O)O)O[C@H]2CO)cc1`, the activity (Tm shift, normalised) is 0.52% (inactive).

Take `CO[C@H](CN(C)C(=O)c1ccc2c(c1)OCO2)[C@H](C)CN([C@@H](C)CO)S(=O)(=O)c1ccc(Cl)cc1`: the activity (Tm shift, normalised) is 0.025% (inactive).

`CCOc1ccc(NC(=O)CC2C(=O)N(c3ccccc3)C(=O)N2CCOC)cc1` (stereo unspecified): the activity (Tm shift, normalised) is -0.014% (inactive).

Consider `O=C(Nc1cccc(Cl)c1)c1cncn1-c1ccc(F)cc1`, for which the activity (Tm shift, normalised) is 0.242% (inactive).

`COc1cccc(-c2ccc3c(c2)O[C@H](CN(C)Cc2ccncc2)[C@H](C)CN([C@H](C)CO)S3(=O)=O)c1`: the activity (Tm shift, normalised) is -0.104% (inactive).

With `CCC(=O)N1C[C@@H](C)[C@H](OC)CN(C)C(=O)c2ccc(NC(=O)c3ccc(F)cc3)cc2OC[C@@H]1C`, the activity (Tm shift, normalised) is -0.101% (inactive).

Turning to `OC(COc1ccccc1)CN1CCN(c2cccc(Cl)c2)CC1` (stereo unspecified), the activity (Tm shift, normalised) was 0.055% (inactive).

As to `Cc1ccc(S(=O)(=O)N(C)C)cc1NC(=O)c1n[nH]c(=O)c2ccccc12`, the activity (Tm shift, normalised) was -0.104% (inactive).

In the case of `CCOC(=O)C1=C(CC)OC(N)=C(C#N)C1c1ccc(F)cc1F` (stereo unspecified), the activity (Tm shift, normalised) was 43.8% (active).

`CCCCNC(=O)N1CCN(S(C)(=O)=O)CC1`: the activity (Tm shift, normalised) was 43% (active).

With `CCCC(=O)Nc1ccc2c(c1)OC[C@H](C)N(CCC)C[C@@H](C)[C@@H](OC)CN(C)C2=O`, the activity (Tm shift, normalised) is 0.113% (inactive).

`COc1ccc2c3c(n(C)c2c1)[C@@H](CO)N(C(=O)c1cnccn1)CC31CCN(C(C)=O)CC1`: the activity (Tm shift, normalised) was -0.238% (inactive).

Turning to `Cc1nn(-c2ccccc2)c(Cl)c1/C=C/C(=O)c1ccc(O)cc1`, the activity (Tm shift, normalised) is -0.458% (inactive).

For the compound `O=C(C[C@@H]1CC[C@@H]2[C@H](COC[C@H](O)CN2S(=O)(=O)c2ccccc2F)O1)NCc1ccccc1F`, the activity (Tm shift, normalised) is -0.237% (inactive).
